This is one part of a sample in which hits are shown more often than they occur.
NOMO-1 viab: STK33 inhibitor candidate reducing NOMO-1 cell viability; inhibition, % (test concentration not listed); 7.5% of 37,000 active; NOMO-1 AML viability, CellTiter-Glo luminescence, 72 h; in the data active = inhibition above about 80%; inconclusive = no clear call, values can overlap the other calls
STK33 kin inh: blocks human STK33 kinase activity; ADP-Glo luminescence, MBP substrate; 0.44% of 27,000 active; inhibition, % at 12.5 µM; Q9BYT3; in the data active = inhibition above about 20%; inconclusive = no clear call, values can overlap the other calls
Target sequence (Q9BYT3 whole entry, looked up): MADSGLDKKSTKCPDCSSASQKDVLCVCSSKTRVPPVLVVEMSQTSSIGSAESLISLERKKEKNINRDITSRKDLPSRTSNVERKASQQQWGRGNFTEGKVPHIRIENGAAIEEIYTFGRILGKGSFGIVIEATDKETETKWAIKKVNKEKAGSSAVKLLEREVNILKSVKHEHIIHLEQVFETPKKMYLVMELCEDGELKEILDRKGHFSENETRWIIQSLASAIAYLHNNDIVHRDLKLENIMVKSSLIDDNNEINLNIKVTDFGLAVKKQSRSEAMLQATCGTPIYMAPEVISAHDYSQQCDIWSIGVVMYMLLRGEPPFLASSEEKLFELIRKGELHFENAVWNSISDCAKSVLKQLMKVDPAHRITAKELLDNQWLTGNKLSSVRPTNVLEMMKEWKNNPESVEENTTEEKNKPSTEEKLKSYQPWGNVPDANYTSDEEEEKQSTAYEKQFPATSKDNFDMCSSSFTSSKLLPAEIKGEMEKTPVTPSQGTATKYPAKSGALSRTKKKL
PD-1 reverse act: activators reversing PD-1 mediated T-cell inhibition; 29,000 tested, under 10 active; primary human CD4 T cells, PD-L1 beads, CellTiter-Glo 96 h; activation, % (concentration not given with the values); call rule not given here;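 also: 0% = median vehicle wells and 100% = positive control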
The depositor's hits bear a star.

Screening Cc1ccc(-n2c(C)nnc2SCC(=O)Nc2ccc(Cl)c(C(F)(F)F)c2)cc1 returned NOMO-1 viab 10, STK33 kin inh -7 and PD-1 reverse act -2.
For S=C(NCC1CC1)Nc1ccc2[nH]ccc2c1 the results were NOMO-1 viab -6 and PD-1 reverse act 0.
For COC(=O)CSc1ncnc2c1sc1nc3c(cc12)COC(C)(C)C3 the results were NOMO-1 viab 23 and STK33 kin inh -1.
Screening C[C@@H]1CN([C@@H](C)CO)C(=O)c2cc(NC(=O)Nc3ccc(C(F)(F)F)cc3)ccc2O[C@@H]1CN(C)Cc1ccc2c(c1)OCO2 returned NOMO-1 viab 112*, STK33 kin inh 2 and PD-1 reverse act -2.
`COc1ccc(Cl)cc1NC(=O)c1ccccc1N(Cc1ccccc1)S(C)(=O)=O` gave NOMO-1 viab 26, STK33 kin inh 2 and PD-1 reverse act 2.
For C[C@H](CO)N1C[C@H](C)[C@H](CN(C)S(=O)(=O)c2ccc(Cl)cc2)Oc2ccc(NC(=O)CCC(F)(F)F)cc2CC1=O the results were NOMO-1 viab 121* and STK33 kin inh -5.
CNC(=O)CN(c1ccc(C)cc1)S(=O)(=O)c1ccccc1 was read as NOMO-1 viab 15 and STK33 kin inh -1.
Screening CCOc1ccc(C)cc1S(=O)(=O)Nc1cccnc1 returned NOMO-1 viab 44, STK33 kin inh -3 and PD-1 reverse act 1.
For O=C(CN1C(=O)c2cccc3cccc1c23)Nc1ccc(S(=O)(=O)N2CCCCC2)cc1 the results were NOMO-1 viab 13, STK33 kin inh 9 and PD-1 reverse act -1.
For C[C@H]1CN([C@@H](C)CO)C(=O)Cc2cc(NC(=O)Nc3ccc4c(c3)OCO4)ccc2O[C@H]1CN(C)Cc1ccc(Cl)c(Cl)c1 the results were NOMO-1 viab 113*, STK33 kin inh 5 and PD-1 reverse act 2.
`C[C@@H]1CN([C@@H](C)CO)C(=O)c2cc(NC(=O)Nc3ccc(C(F)(F)F)cc3)ccc2O[C@@H]1CN(C)S(=O)(=O)c1ccc(Cl)cc1` gave NOMO-1 viab 8 and PD-1 reverse act -1.
Screening COc1ccc(CN(C)C[C@@H]2Oc3ccc(NC(=O)Nc4ccc(C(F)(F)F)cc4)cc3CC(=O)N([C@@H](C)CO)C[C@@H]2C)cc1 returned NOMO-1 viab 17 and STK33 kin inh -2.
C[C@]12CC[C@@H]3c4ccc(O)cc4CC[C@H]3[C@@H]1C[C@@H](O)[C@@H]2O was read as NOMO-1 viab -4 and STK33 kin inh 3.
For C[C@@H]1CN([C@H](C)CO)C(=O)c2cccc(NC(=O)Nc3ccccc3)c2O[C@@H]1CN(C)C(=O)Nc1ccc(C(F)(F)F)cc1 the results were NOMO-1 viab 16 and PD-1 reverse act -1.
Screening Cc1ccc(-n2c(SCC(N)=O)nnc2-c2cccs2)cc1 returned NOMO-1 viab -10, STK33 kin inh 0 and PD-1 reverse act 1.
Cc1noc(C)c1NC(=O)Nc1ccc2c(c1)CC(=O)N([C@@H](C)CO)C[C@@H](C)[C@@H](CN(C)Cc1ccc(C(=O)Nc3ccccc3N)cc1)O2 was read as NOMO-1 viab 36 and PD-1 reverse act 0.
COC(=O)C1=CN(C23CC4CC(CC(C4)C2)C3)C=C(C(=O)OC)C1c1cccc(OC)c1 was read as NOMO-1 viab 109* and PD-1 reverse act 0.
For C[C@@H]1CN([C@@H](C)CO)C(=O)c2cccc(NC(=O)Nc3ccc(C(F)(F)F)cc3)c2O[C@@H]1CN(C)Cc1ccccc1 the results were NOMO-1 viab 89* and PD-1 reverse act -3.
For O=C(CSc1ncccc1C(=O)O)c1cccc([N+](=O)[O-])c1 the results were NOMO-1 viab -22 and STK33 kin inh -3.
`COC(=O)C1=C(C)N=c2s/c(=C/c3ccc(OC)cc3)c(=O)n2C1c1cccs1` (stereo not drawn) gave NOMO-1 viab inconclusive and PD-1 reverse act 0.
For CCn1c(NCCCO)nc2ccccc21 the results were NOMO-1 viab 27, STK33 kin inh -4 and PD-1 reverse act 0.
For C[C@@H]1CN([C@@H](C)CO)C(=O)c2cc(NC(=O)Cc3ccccc3)ccc2O[C@@H]1CN(C)Cc1ccc(C(=O)Nc2ccccc2N)cc1 the results were NOMO-1 viab 109* and PD-1 reverse act 0.
For Cc1ccc(S(=O)(=O)N(C)C[C@@H]2Oc3ccc(NC(=O)Nc4ccccc4)cc3CC(=O)N([C@H](C)CO)C[C@@H]2C)cc1 the results were NOMO-1 viab 100*.

Screening data (PubChem BioAssay)
